# Only some compounds are listed: those with a hit (about 5.4% of all), similar ones and a draw of the others.
# beta cell repl – MIN6 beta-cell proliferation induction; MIN6 cells proliferation, ATPlite luminescence, 48 h; cells starved in 0.2% serum; 100% = growth in 10% serum; proliferation, % at 10 µM; 0.29% of 330,000 active;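 active means compounds whose signal lies at least 3.5 SD above the mean of all wells on their plate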;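 further: 0% = DMSO-treated cells in low-serum medium and 100% = 10% serum control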
# ALR H2O2 inh – inhibitors of human sulfhydryl oxidase ALR; AID 485317; purified ALR, DTT oxidation, H2O2 HRP-luminol luminescence; 3.8% of 290,000 active; P55789; inhibition, % (test concentration not listed);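 active means mean replicate inhibition above about 79%, with every replicate also reaching it, limit read from the data; inconclusive means only one of the two criteria met; inactive means mean below limit and not every replicate reaching it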
# Target sequence (P55789 whole entry, looked up): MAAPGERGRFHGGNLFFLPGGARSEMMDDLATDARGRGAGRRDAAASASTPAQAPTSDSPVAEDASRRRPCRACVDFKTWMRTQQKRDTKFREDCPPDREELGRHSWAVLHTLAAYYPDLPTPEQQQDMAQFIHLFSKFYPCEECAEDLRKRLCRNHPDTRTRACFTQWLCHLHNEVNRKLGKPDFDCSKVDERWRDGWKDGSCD
# SMARCA2 act – activators of SMARCA2 function; activation, % at 9.1 µM; AID 652017; 1% of 370,000 active; MG213 cells, MMTV-luciferase reporter, dexamethasone, overnight; in the data active means activation above about 7.8%;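 further: 0% = vehicle wells and 100% = reference activator wells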
# Exocytosis inh – blocks lytic granule exocytosis; 0.66% of 360,000 active; inhibition, % at 10 µM; TALL-104 LAMP-1 surface exposure, flow cytometry; cells stimulated with thapsigargin and PMA;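 active means inhibition above about 55%, limit read from the data; inconclusive means no clear call, values can overlap the other calls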
# PfM18AAP inh – blocks P. falciparum M18 aspartyl aminopeptidase. AID 1822. recombinant PfM18AAP, H-Glu-NHMec fluorogenic cleavage. inhibition, % at 7.35 µM. 1.2% of 290,000 active;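 active means inhibition above the campaign mean inhibition over all tested compounds plus 3 SD, cut at about 28% in these data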;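 further: 0% = plate median of test compound wells and 100% = 2 mM ZnCl2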
# GASC-1 inh – blocks human GASC-1 demethylase activity; AID 2099; GST-JMJD2C(1-420) H3K9me3 demethylation, DELFIA europium; inhibition, % at 2.35 µM; Q9H3R0; 0.069% of 330,000 active;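 active means more than half of a compound's replicate wells show inhibition beyond 50%, single wells judged on their own value; inconclusive means some, but no more than half, of replicates pass 50% inhibition; inactive means no replicate passes 50% inhibition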;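 further: signal counts dimethyl H3K9 product captured on neutravidin plate; 0% = median of DMSO wells and 100% = 0.3 times that DMSO median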
# Target sequence (Q9H3R0 1-420 limits assumed): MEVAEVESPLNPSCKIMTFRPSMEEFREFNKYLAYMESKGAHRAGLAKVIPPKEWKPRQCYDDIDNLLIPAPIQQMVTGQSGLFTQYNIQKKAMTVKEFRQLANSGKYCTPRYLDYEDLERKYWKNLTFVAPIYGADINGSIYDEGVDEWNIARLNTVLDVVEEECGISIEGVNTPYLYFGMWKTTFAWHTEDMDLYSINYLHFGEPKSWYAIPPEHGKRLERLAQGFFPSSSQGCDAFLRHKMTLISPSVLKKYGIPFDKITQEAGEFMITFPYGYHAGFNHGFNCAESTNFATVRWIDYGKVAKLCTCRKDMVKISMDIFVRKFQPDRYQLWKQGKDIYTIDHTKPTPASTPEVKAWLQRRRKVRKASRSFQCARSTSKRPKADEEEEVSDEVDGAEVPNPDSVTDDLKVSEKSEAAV
# Exocytosis CP01 – blocks lytic granule exocytosis | shares compounds with Exocytosis inh | TALL-104 cells, LAMP-1 externalization, flow cytometry; stimulated with PMA plus thapsigargin | inhibition, % at 10 µM | 11% of 1,500 active; in the data active means inhibition above about 60%;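 further: 0% = stimulated vehicle wells and 100% = unstimulated wells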
# * = called active by the depositor; ? = inconclusive; / = no result given.
SMILES,beta cell repl,ALR H2O2 inh,SMARCA2 act,Exocytosis inh,PfM18AAP inh,GASC-1 inh,Exocytosis CP01
CS(=O)(=O)c1ccc(OC[C@@H](O)CN2CCC(C(O)(c3ccccc3)c3ccccc3)CC2)cc1,/,/,1,/,/,/,/
COC(=O)C1C(c2ccccc2)C(C(=O)OCc2ccco2)C1c1ccccc1 (stereo unspecified),-4,/,/,69*,0,-3,27
O=C1C[C@@H](c2ccccc2)N=C2N(Cc3ccc4c(c3)OCO4)C/C(=C/c3ccccc3)N12,/,/,-1,/,/,/,/
CCOc1ccc(CC(=O)N/N=C/c2cccnc2)cc1,0,-8,1,-1,-2,/,/
CN(c1ccccc1)S(=O)(=O)c1cccc(NC(=O)c2ccc3ncsc3c2)c1,-4,/,-4,67*,1,-4,8
CCOc1ccccc1CN1CCN(CCCc2ccccc2)CC1CCO (stereo unspecified),-4,1,-1,63*,-1,-4,-11
Cc1ccc(S(=O)(=O)n2ccc3c(OCCOCCNCc4ccc(F)cc4)cccc32)cc1,-7,-2,-6,75*,-1,6,69*
O=C(CCCc1nc(-c2ccc(Cl)cc2)no1)NC1CCCC1,-7,-1,-3,57*,5,11,-13
COc1ccc(Cn2c(SCc3ccccc3C)nc3cc(OC)c(OC)cc3c2=N)cc1,-6,-14,0,96*,6,-11,59
O=C(NCCc1ccccc1)OCc1cn(-c2ccccc2Cl)nn1,/,/,-2,/,/,/,/
C/C=C/c1ccc(OCCOCCNCc2ccccc2)c(OC)c1,-3,-14,-2,70*,7,-5,-5
CCOc1ccc(N(CC(=O)NCCSc2ccccn2)S(C)(=O)=O)cc1,-2,-2,-2,-1,1,1,/
COc1ccc(C(=O)/C=C2\C(=O)Nc3ccc(Br)cc32)cc1,/,/,2,82*,/,/,40
Cc1ccc2c(c1)C1CS(=O)(=O)N(CC(C)C)CN1C2 (stereo unspecified),/,/,3,/,/,/,/
N#Cc1nc(COc2ccccc2Cl)oc1NCc1ccc(F)cc1,-2,/,-2,59*,-3,30,-14
C=CCOc1ccccc1CN1CCN(CCc2ccccc2)C(CCO)C1 (stereo unspecified),-2,0,-3,58*,0,15,-16
Cc1cccc(OCC(=O)Nc2cccc(C(=O)Nc3ccccc3C(=O)O)c2)c1,-4,28,-1,2,5,2,/
CN1C[C@]2(C=C3CCCCC3n3c(=O)n(-c4ccccc4)c(=O)n32)N(C(=O)OCc2ccccc2)C1=NC(=O)c1ccccc1 (stereo partly specified),/,/,-2,/,/,/,/
O=C1/C(=C\c2cccs2)Sc2ccc3ccccc3c21,-3,-5,5,85*,16,-4,-1
CN1Cc2c(N3CCOCC3)nc3sc(C(=O)c4ccc(Br)cc4)c(N)c3c2CC1(C)C,-4,-22,3,61*,3,-41,75*
O=C1N=C(N2CCCCC2)S/C1=C\c1ccc(Br)cc1,-4,-2,3,-1,-5,-2,/
N#Cc1cn(CCCOc2ccccc2)c2ccccc12,-2,-2,0,67*,2,9,-3
Cc1[nH]c2ccccc2c1/C=N/NC(=O)c1cccc([N+](=O)[O-])c1,-1,3,-1,0,-6,-22,/
O=C(CN1CCC(C(=O)c2ccc3c(c2)OCCO3)CC1)Nc1ccccc1C(F)(F)F,0,-2,-4,88*,0,2,-3
CCCCC(=O)c1ccc(O)cc1,-1,-3,-1,-1,-10,-4,/
SMILES,beta cell repl,ALR H2O2 inh,SMARCA2 act,Exocytosis inh,PfM18AAP inh,GASC-1 inh,Exocytosis CP01
CCCOc1ccccc1NC(=O)/C=C/C(N)=O,-6,6,6,66*,-192,-9,0
CNC(=O)C1CCC(=O)N1Cc1ccccc1Cl (stereo unspecified),-1,-18,-2,0,0,-5,/
CC1(C(=O)NS(=O)(=O)c2ccccc2OC(F)(F)F)CCN1C(=O)Cc1ccccc1 (stereo unspecified),/,/,1,8,/,/,/
CCOC(=O)C1CCCN(Cc2ccc(OCc3ccccc3)c(OC)c2)C1 (stereo unspecified),-2,-6,1,57*,3,-4,-13
O=C(Nc1c(F)c(F)c(F)c(F)c1F)OC[C@@H]1CSCCS(=O)(=O)N1,/,/,3,/,/,/,/
CC1(C)CC(NC(=O)c2ccccc2C(=O)NC2CC(C)(C)NC(C)(C)C2)CC(C)(C)N1,-3,-3,1,2,6,-6,/
COc1ccc(OC)c(NC(=O)CN(Cc2ccc(F)cc2)C2CCCCC2)c1,-7,-3,-4,76*,6,-4,-11
O=C(CSc1nc2ccccc2s1)N1c2ccccc2Sc2ccccc21,-4,-5,-1,62*,2,8,2
Cc1ccc(S(=O)(=O)N2CCOCC2)cc1NC(=O)CN1CCC(Cc2ccccc2)CC1,-3,/,-1,71*,-1,-19,-13
COC(=O)[C@]12C[C@H](CC(=O)N3CCSCC3)C(=O)N(Cc3ccc(Cl)cc3Cl)C1=C[C@H](COCc1ccccc1)O[C@@H]2C,/,/,3,/,/,/,/
COC(=O)[C@]12C[C@H](CC(=O)NCc3ccc(OC)c(OC)c3)C(=O)N(Cc3ccccc3)C1=C[C@H](C1CCCC1)O[C@@H]2C,/,/,3,/,/,/,/
Cc1ccc(-n2c(SCC(=O)Nc3ccc4c(c3)OCCO4)nnc2-c2cccnc2)cc1,/,/,-4,/,/,/,/
COC(=O)[C@]12C[C@H](CC(=O)NCCCCc3ccccc3)C(=O)N(Cc3ccco3)C1=C[C@H](C(C)C)O[C@@H]2C1CC1,/,/,-3,/,/,/,/
N#Cc1ccc(NC(=O)Nc2ccc(Oc3ccc(NC(=O)Nc4ccc(C#N)cc4)cc3)cc2)cc1,-2,/,-4,62*,2,2,81*
COC(=O)[C@]12C[C@H](CC(=O)N3CCCC3)C(=O)N(CCc3ccc(OC)c(OC)c3)C1=C[C@H](C1CCCC1)O[C@@H]2C,/,/,-2,/,/,/,/
N#Cc1ccsc1NC(=O)CCN1CCN(C(c2ccccc2)c2ccccc2)CC1,-3,-1,1,77*,-1,13,-10
N#Cc1cccc(CNCC(=O)N2CCC3(CC2)OCCO3)c1,/,/,-4,/,/,/,/
COc1ccc(/C=C2\CC3(OC(=O)C4CCCCC4)CCCN2C3)cc1 (stereo unspecified),/,/,-3,/,/,/,/
O=C(CSc1ccc(-c2cccs2)nn1)N1CCCCC1,2,2,0,-3,2,4,/
O=C(COC(=O)c1ccco1)NC1CCCC1,0,-9,-2,72*,-6,-15,-13
CCOC(=O)c1c(NC(C)=O)sc2c(OCC(O)CN(CC)CC)c(Br)ccc12 (stereo unspecified),-5,-2,4,68*,-15,-6,71*
